# Measurements: PubChem BioAssay (Tox21)
# Inconclusive results are not listed. Entries that show only a call come without a potency. Values without a mark were called inactive. Activity calls are given as the source filed them. The call rests on the fitted dose curve; in most records, active means well fitted activation curve with a large enough effect in the repeat runs; inconclusive means weak or mixed curves; inactive means flat fitted curve, though single readings scatter.
# Experiment: A CellTox Green Cytotoxicity Assay to monitor cytotoxicity in HEK293 cells - 24 hour (AID 1224875); further: nearly all actives have a fitted effect of over 45% in size
# Conditions: CellTox Green fluorescence; series mostly up to 76.8 µM; activity change: at the top concentration
# Excerpt: National Center for Advancing Translational Sciences [NCATS]
# NIH Chemical Genomics Center [NCGC]
# U.S. Environmental Protection Agency [EPA]
# National Institutes of Environmental Health Sciences [NIEHS]
# National Toxicology Program [NTP]
# Cell-based models are critical for drug discovery. Determining the natural cytotoxic effects resulting from test compounds is an essential research activity. A CellTox Green Cytotoxicity Assay to monitor cytotoxicity in real time of continues cell culture during 40 hours of the compound treatment was used to screen Tox21 10K library compounds in Hek293 cells. CellTox Green Cytotoxicity Assay is a nonlytic, homogeneous, biofluorescent method to measure cytotoxicity in cell culture after experimental manipulation. The assay system uses a proprietary asymmetric cyanine dye that is excluded from viable cells but preferentially stains the dead cell's DNA. […] Viable cells produce no appreciable increases in fluorescence. Therefore, the fluorescence signal produced by the binding interaction with dead cell DNA is proportional to cytotoxicity.
# The mixture of Hek293 cell suspension and reagents were dispensed at 600cells/6 ul/well in 1536-well tissue culture treated black solid bottom plates using a Multidrop dispenser. After the assay plates were incubated at a 37 C/5% CO2 incubator for 5 hours, 23 nL of compounds dissolved in DMSO, positive and negative controls was transferred to the assay plate by a pintool work station. The plates were incubated at 37 C for 40 hours. The fluorescence intensity were measured at 0h, 8h, 16h, 24h, 32h and 40h time points using ViewLux plate reader during compound treatment.
Structure (SMILES),activity change,Potency
CCNc1nc(NC(C)(C)C)nc(SC)n1,1.46%,–
Nc1ccc(Br)cc1,–,inactive
CN(N=O)c1ccccc1,–,inactive
O=NN1CCCC1,–,inactive
CON(C)C(=O)Nc1ccc(Cl)c(Cl)c1,–,inactive
CC(C)(Cl)Cl,–,inactive
CCN(CC)CCO,–,inactive
O=[N+]([O-])c1ccc(Oc2ccc(Cl)cc2Cl)cc1,–,inactive
O=C1CCCN1,–,inactive
CCOC(=O)c1ccccc1C(=O)OCC,–,inactive
CCC12COCN1COC2,–,inactive
C#CCN(C)[C@H](C)Cc1ccccc1,–,inactive
O=c1ccc(=O)[nH][nH]1,–,inactive
O=[N+]([O-])c1ccccc1,–,inactive
CCNc1nc(NC(C)C)nc(SC)n1,–,inactive
O=NN1CCCCCCC1,–,inactive
CC(C)=C[C@@H]1[C@@H](C(=O)OCc2coc(Cc3ccccc3)c2)C1(C)C,–,inactive
C=C(C)CCl,–,inactive
c1ccc2c(c1)oc1ccccc12,24.4%,–
Cc1cc(-c2cc(C)c(N)c(C)c2)cc(C)c1N,–,inactive

Structure (SMILES),activity change,Potency
CC(Br)C(=O)O (stereo not given),–,inactive
C#CC(C)(C)NC(=O)c1cc(Cl)cc(Cl)c1,–,inactive
CCN(CC)c1ccccc1,–,inactive
CC(NC(C)(C)C)C(=O)c1cccc(Cl)c1 (stereo not given),–,inactive
O=Cc1cccc(Oc2ccccc2)c1,–,inactive
O=S(=O)(c1ccc(Cl)cc1)c1cc(Cl)c(Cl)cc1Cl,–,inactive
CCOP(=S)(OCC)Oc1cnc2ccccc2n1,–,inactive
CC(C)(C)C(O)(CCc1ccc(Cl)cc1)Cn1cncn1 (stereo not given),–,inactive
Nc1ccc(Cc2ccc(N)cc2)cc1,–,inactive
Cc1ccc([N+](=O)[O-])cc1C,–,inactive
Cc1ccccc1O,–,inactive
Clc1ccccc1Cl,–,inactive
Nc1ccc(Oc2ccc(N)cc2)cc1,–,inactive
CC(C)C1(C)N=C(c2nc3ccccc3cc2C(=O)O)NC1=O (stereo not given),–,inactive
CCCCCCCCCl,–,inactive
CC(=O)C=C(C)C,–,inactive
OCCN(CCO)CCO,–,inactive
ClCc1cccnc1,–,inactive
O=S(=O)(c1ccc(O)cc1)c1ccc(O)cc1,–,inactive
CCCN(CCC)N=O,–,inactive
